# Laboratory results from PubChem BioAssay AID588342 (National Center for Advancing Translational Sciences (NCATS), 2011).
# The campaign covered roughly 360,000 compounds. About 25,000 (6.9%) were called active. Not shown: some 9% with an inconclusive outcome. For the sample, actives were picked, then their nearest neighbours and some compounds at random. Values without a mark were called inactive. Calls come from the whole dose curve; as a rule, active = well fitted inhibition curve with a large enough effect; inconclusive = small, poorly fitted or top-dose-only effect; inactive = flat fitted curve, though single readings scatter.
# Target: Luciferin 4-monooxygenase (Photinus pyralis) (UniProt P08659)
# Experiment: qHTS profiling assay for firefly luciferase inhibitor/activator using purifed enzyme and Km concentrations of substrates (counterscreen for miR-21 project); note: nearly all actives have a fitted effect of over 55% in size;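 for activity change, negative = inhibition: plate controls were vehicle for no effect and reference inhibitor for full effect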
# Conditions: purified FLuc, luminescence inhibition; series mostly up to 57.5 µM; activity change, negative = inhibition: at the top concentration
# Outline: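 Biochemical qHTS of compounds, final roughly 60 µM downward over six points, against 10 nM purified firefly luciferase using Km concentrations of substrates (10 uM D-luciferin, 10 uM ATP) in Tris acetate pH 7.5 buffer; luminescence output.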
# Potency is the fitted concentration of half-maximal effect.
# Chain of Luciferin 4-monooxygenase (Photinus pyralis) (P08659 whole entry, looked up): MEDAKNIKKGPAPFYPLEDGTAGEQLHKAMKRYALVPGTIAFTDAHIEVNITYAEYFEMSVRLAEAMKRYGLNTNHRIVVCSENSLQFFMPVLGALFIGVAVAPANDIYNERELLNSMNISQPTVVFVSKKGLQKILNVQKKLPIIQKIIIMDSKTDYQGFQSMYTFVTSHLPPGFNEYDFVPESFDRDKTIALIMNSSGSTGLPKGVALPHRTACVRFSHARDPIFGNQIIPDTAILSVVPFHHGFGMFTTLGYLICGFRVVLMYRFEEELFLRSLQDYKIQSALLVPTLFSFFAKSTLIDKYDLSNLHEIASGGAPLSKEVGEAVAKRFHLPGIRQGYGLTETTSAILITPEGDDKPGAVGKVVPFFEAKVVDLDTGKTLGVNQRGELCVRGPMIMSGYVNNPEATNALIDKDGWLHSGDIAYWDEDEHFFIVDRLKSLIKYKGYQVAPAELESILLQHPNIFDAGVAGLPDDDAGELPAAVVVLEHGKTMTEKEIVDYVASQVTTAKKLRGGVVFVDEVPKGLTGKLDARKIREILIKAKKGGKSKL
SMILES,"activity change, negative = inhibition [%]",Potency
COc1ccc(-c2ccc(=O)n(CC(=O)Nc3ccc(Br)cc3F)n2)cc1,2.74,–
CC(=O)Oc1ccc(C)cc1N1C(=O)c2ccc(C(=O)O)cc2C1=O,-5.61,–
Cc1ccc(S(=O)(=O)N2CCCCC2)cc1NC(=O)[C@@H]1CCCN1C(=O)c1cccs1,0.451,–
CCOc1ccc(CNC(=O)c2ccc3c(c2)nnn3C2CCCC2)cc1,-17,–
COc1ccc(Cc2nc3ccc(C(=O)NCc4ccccc4C)cc3o2)cc1,-0.926,–
N#Cc1nc(Cc2ccccc2)oc1NCCc1ccccc1,–,16.9 µM (active)
CC1(C(=O)OCC(=O)Nc2ncc(Cl)cc2Cl)CC1(Cl)Cl (configuration not stated),-4.62,–
C=CCc1cccc2cc(C(=O)OCC)c(=O)oc12,-15.5,–
CCc1ccc(C(=O)CC2(O)C(=O)N(CCc3ccccc3)c3ccc(Br)cc32)cc1 (configuration not stated),-0.823,–
CCc1ccc(-c2nc(SCC(=O)NC3CCCC3)n[nH]2)cc1,–,19 µM (active)
Cc1ccccc1Cn1nc(C)c(NC(=O)c2cc(-c3ccc(F)cc3)on2)c1C,3.35,–
Cc1nnsc1C(=O)N/N=C/c1ccccc1Cl,-0.786,–
Cc1ccsc1C(=O)OCC(=O)c1cc(C)n(CC2CCCO2)c1C (configuration not stated),–,0.151 µM (active)
CCOC(=O)c1c(NC(C)=O)c2c3c(sc2n1Cc1c(C)cc(C)cc1C)CCCC3,3.94,–
COC(=O)c1cnn(-c2ccc(C(=O)Nc3ccc(OC(F)(F)F)cc3)cc2)c1N,2.78,–
Cc1cccc(C(=O)NNC(=O)CSc2nnc(C(C)C)n2C)c1,0.258,–
CSCC[C@H](NC(=O)OC(C)(C)C)C(=O)N/N=C/c1cc2ccc(C)cc2nc1Cl,1.83,–
Cc1ccc(C)c(OCCC(=O)Nc2cccc(S(=O)(=O)N3CCCC3)c2)c1,-0.118,–
CCOc1cc(C(=S)N2CCOCC2)ccc1O,-19.3,–
CCc1ccc2c(c1)cc(CN(C(=S)Nc1ccccc1Cl)C1CC1)c1nnnn12,3.26,–
COc1ccc(-n2c(SCC(N)=O)nc3c(oc4ccccc43)c2=O)cc1,1.9,–
O=C(Cc1cccs1)N/N=C/c1ccc(OCc2ccccc2)cc1,2.08,–
COc1ccccc1N1CC(C(=O)Nc2nnc(SCC(=O)NCC3CCCO3)s2)CC1=O (configuration not stated),2.57,–
Cc1cccc(C)c1OC(=O)CSc1nnc(-c2ccccc2)o1,2.68,–
O=C(NC1CC(=O)N(c2ccc(F)cc2)C1)c1ccc(S(=O)(=O)N2CCCC2)cc1 (configuration not stated),-0.932,–
COCCn1c(C)cc(C(=O)CSc2nnc(C3CC3)n2C2CC2)c1C,–,19 µM (active)

SMILES,"activity change, negative = inhibition [%]",Potency
N#C/C(=C\c1ccccc1F)c1nc2ccccc2c(=O)[nH]1,7.06,–
CC1=CC2=NC(=O)/C(=C/c3coc4ccccc4c3=O)C(=N)N2O1,-16.2,–
COc1cccc(NC(=O)C(=O)c2cn(CC(=O)N3CCOCC3)c3ccccc23)c1,–,5.36 µM (active)
O=C(NCC(c1ccc2c(c1)OCO2)N1CCN(c2ccccc2)CC1)C(=O)Nc1ccccc1F (configuration not stated),-9.43,–
CC1(C)CCSC(/C=C/c2ccccc2)=N1,–,13.5 µM (active)
Cc1ccc(/C=C2\SC(=S)N(CCC(=O)Nc3ccc(O)cc3)C2=O)cc1,-1.73,–
COc1ccc(CNC(=O)CS(=O)Cc2nc(-c3cccc(C)c3)oc2C)cc1 (configuration not stated),-17.5,–
COc1ccc(CCNC(=O)c2cc3cccc4c3n2CC(C)S4)c(OC)c1OC (configuration not stated),-16.9,–
Cc1cc2n(n1)C(c1cc(C(C)(C)C)c(O)cc1O)Nc1ccccc1-2 (configuration not stated),-15.3,–
CCc1nc2sc(C(=O)O)c(N)c2c2c1CCCC2,-2.9,–
C#CCOc1ccc(/C=C2/C(=O)NN(c3ccccc3)C2=O)cc1OC,–,0.849 µM (active)
COc1ccc(-n2ncc3c(N4CCc5ccccc54)ncnc32)cc1,–,0.379 µM (active)
CC(C)c1cc(C(N)=O)c(NC(=O)c2cccc(COc3ccc(Br)cc3)c2)s1,–,19 µM (active)
O=C(Nc1ncccc1O)c1ccc(S(=O)(=O)N2CCCCCC2)cc1,-4.16,–
CC(C)CCC(C)NC(=O)c1ccc2nccnc2c1 (configuration not stated),-15,–
O=C(CC1Oc2ccccc2NC1=O)NCc1ccc(F)cc1 (configuration not stated),-1.72,–
Cc1ccccc1NC(=O)c1c(NC(=O)c2ccccc2F)sc2c1CCC(C)C2 (configuration not stated),-1.42,–
CCCCC12CN3CC(C)(CN(C1)C3c1ccc(O)c(OC)c1)C2=O (configuration not stated),-9.79,–
CCOc1ccc(NC(=O)COC(=O)C2CCC(=O)N2)c([N+](=O)[O-])c1 (configuration not stated),-10.7,–
Cc1[nH]n(C(N)=S)c(=O)c1N=Nc1ccc(Cl)cc1Cl,–,10.7 µM (active)
COc1cc(OC)cc(C(=O)NCCSCc2ccc(Cl)cc2)c1,3.1,–
COc1ccc(C)cc1Nc1nc(-c2c(C)[nH]c3ccccc23)cs1,–,13.5 µM (active)
C/C(=N\NC(=O)c1cc(-c2ccc(O)cc2)nc2ccccc12)c1cccnc1,–,6.01 µM (active)
CCOC(=O)C1=C(N)N2C(=O)C(C)SC2=C(C(=O)OCC)C1c1cc(OC)c(OC)c(OC)c1 (configuration not stated),-0.321,–
COc1cc(OC)c(OC)cc1/C=C/c1nc2cc3ccccc3cc2c(=O)n1-c1ccc(F)c(Cl)c1,-1.28,–
Cc1cc(/C=C2/SC(=O)N(CC(=O)OC(C)C)C2=O)c(C)n1C,–,15.1 µM (active)

SMILES,"activity change, negative = inhibition [%]",Potency
Cc1ccc2nc(COc3cccc(NC(=O)c4ccccc4Cl)c3)cc(=O)n2c1,–,10.7 µM (active)
COc1ccccc1/C=C1\SC(=O)N(CCC(=O)N(C)C2CCS(=O)(=O)C2)C1=O (configuration not stated),–,16.9 µM (active)
O=C(NCC(O)c1ccc([N+](=O)[O-])cc1)C1CCCCC1 (configuration not stated),-1.1,–
CCOc1ccc(NS(=O)(=O)c2ccc(Cl)c(C(=O)N(C)Cc3cccnc3)c2)cc1,4.21,–
CC(=O)N1CCN(c2ccccc2NC(=S)NC(=O)c2cc3ccccc3o2)CC1,2.35,–
Cc1nc2ccc(C(=O)N3CCSCC3)cc2s1,-1.24,–
Cc1cc(C)c(C#N)c(SCc2ccccc2C(=O)O)n1,1.73,–
CCC(=O)Nc1ccc(C(=O)NNC(=O)c2ccc(Cl)cc2)cc1,-3.51,–
O=C(N/N=C/c1ccc2c(c1)OCO2)c1ccc(Cn2cc([N+](=O)[O-])cn2)o1,–,6.75 µM (active)
CCc1nnc(SCc2nc(-c3cccc(C)c3)oc2C)c2cc3sc(C)cc3n12,-0.968,–
CC1CCc2c(sc3c2C2=NS(=O)(=O)CCN2C=N3)C1 (configuration not stated),-12.8,–
O=C(c1ccc(C(F)(F)F)cc1)N1CCC(c2nc(-c3ccc(S(=O)(=O)N4CCCC4)cc3)no2)CC1,-8.47,–
CC(=O)Nc1cccc(C(=O)OCC(=O)c2ccc3c(c2)OCO3)c1,–,0.135 µM (active)
CC1CCN(C(=S)c2cccc(O)c2)CC1,-1.03,–
CCC1C/C(=C/c2cccs2)C(=O)/C(=C/c2cccs2)C1 (configuration not stated),-0.238,–
CCN(C(=O)Cn1cc(S(=O)(=O)N2CCN(c3ccccc3F)CC2)c2ccccc2c1=O)c1ccc(C)c(C)c1,-4.46,–
Cc1ccccc1CNC(=O)c1cccc(NC(=O)c2nsc3ccccc23)c1,–,5.36 µM (active)
Cc1ccc(C)c(Cn2c(CCCNC(=O)C3CCCCC3)nc3ccccc32)c1,5.68,–
CC(=O)Nc1cccc(/C(C)=N/NC(=O)c2c(-c3ccccc3Cl)noc2C)c1,-2.43,–
CCN1CCN(CCCNC(=O)c2ccc3c(c2)sc2nc(-c4ccc(OC)cc4)cn23)CC1,-13.1,–
Cc1ccc(C(=O)NNc2ncnc3ccccc23)cc1,–,8.49 µM (active)
Cc1ccc(S(=O)(=O)N2CCC(C(=O)OCC(=O)N(C)c3ccccc3)CC2)cc1C,9.29,–
CS(=O)(=O)c1ccc(-c2nnc(NC(=O)c3ccc4c(c3)OCCO4)o2)cc1,-2.9,–
CCOC(=O)N1CCc2c(sc(NCc3cccc(F)c3)c2C(=O)Nc2ccccc2OCC)C1,-18.1,–
O=C(NC(=S)Nc1ccccc1C(=O)O)c1ccc(-c2ccc(Br)cc2)o1,–,26.9 µM (active)
CCOC(=O)c1ccc(NC(=O)CCS(=O)(=O)c2ccc3c(c2)oc(=O)n3C)cc1,1.12,–

SMILES,"activity change, negative = inhibition [%]",Potency
COc1ccc(C(=O)/C=C/c2cccnc2)c(OC)c1,–,19 µM (active)
Cc1ccc2nc(C)c3c(c2c1)N(c1ccccc1)CC3,0.878,–
CC1CCc2noc(NC(=O)c3ccc([N+](=O)[O-])cc3)c2C1 (configuration not stated),-12,–
CCC(CC)c1nn2cc(-c3ccccc3)nc2s1,–,0.269 µM (active)
Nn1c(SCC(=O)Nc2nccs2)nnc1-c1ccco1,1.42,–
Cc1ccc(-n2c(-c3ccc(Cl)cc3)n[nH]c2=S)cc1,-2.19,–
COC(=O)c1ccc(C2C(C(=O)Nc3ccccc3)=C(C)Nc3nc4ccccc4n32)cc1 (configuration not stated),1.14,–
O=C(Nc1ccc(C(=O)OCc2cc(=O)n3nc(C4CC4)sc3n2)cc1)c1ccc(F)cc1,-0.0489,–
COc1ccc(Cn2ccn(Cc3cccc(OC)c3)c(=O)c2=O)cc1,1.98,–
Cc1ccc(C)c(CSc2nc(-c3ccco3)nc3c2c(=O)n(C)c(=O)n3C)c1,0.834,–
CC(=O)N/C(=C/c1ccc(Cl)cc1)C(=O)NCCc1c[nH]c2ccccc12,-0.391,–
COc1cccc(C(=O)OCC(=O)c2[nH]c(C)c(C(C)=O)c2C)c1,3.9,–
COc1ccc(CNC(=O)Cc2ccc(-c3ccccc3)cc2)cc1OC,-1.07,–
Cc1cccc(N2C(=O)CC(SC(N)=Nc3ccccc3)C2=O)c1 (configuration not stated),1.99,–
CC(=O)Oc1ccc2c(C)c(CC(C)O)c(=O)oc2c1 (configuration not stated),-1.05,–
COc1ccc(N2CCN(C(=O)COc3ccc4c(C)cc(=O)oc4c3)CC2)cc1,1.41,–
COc1cccc(CNC(=O)CSc2c3c(nc4cc(Cl)ccc24)CCCC3)c1,-4.18,–
Cc1cccn2c(=O)c3cc(C(=O)NC(C)c4ccccc4)c(=N)n(CCCO)c3nc12 (configuration not stated),-2.84,–
CSc1ncc(C(=O)Nc2ccc(C)cc2C)c(C)n1,-0.488,–
N#Cc1ccccc1Sc1ccccc1C(=O)OCC(=O)NC1CCCCC1,0.881,–
CN(C(=O)c1cccc(OC2CCN(S(=O)(=O)N(C)C)CC2)c1)C1CCOC1 (configuration not stated),-17,–
CCCNC(=O)c1ccc2c(c1)ncn2-c1ccc(C)cc1C,1.1,–
COc1cc(OC)cc(C(=O)Nc2c(C(=O)Nc3ccc(F)cc3)oc3ccccc23)c1,–,2.69 µM (active)
O=c1c2cc(Br)ccc2nc(-c2cccc(Cl)c2)n1O,-2.13,–
